HTT cytoprotect: qHTS Multiplex Assay to Identify Dual Action Probes in a Cell Model of Huntington: Cytoprotection (ATP); PC12 HTT-Q103 induced, cytoprotection, ATP luminescence, 40 h; Potency, µM (doses to about 56.4 µM), inactives show cytoprotection (ATP increase), actives largely listed as activators; hit rate 0.14% among 230,000; AID 1471, 2008; further: potency means the concentration at half of the fitted maximal effect; % of control where 0% means no effect; nearly all actives have a fitted effect of over 45% in size
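Readout: ATPlite luminescence (ATP level). Model: stable PC12, inducible Htt exon1 Q103-GFP. Inducer: tebufenozide, 100 nM final. Compounds: dose series. No G418 in medium.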
IMPase cell inh: qHTS Assay for Identifying the Cell-Membrane Permeable IMPase Inhibitors | AID 901, 2007 | 120,000 tested, under 10 active | CHO-M1 cells, IP1 accumulation, HTRF TR-FRET ratio | Inositol monophosphatase 1 (Rattus norvegicus), P97697 | inhibition (IP1 accumulation), % at 46.1 µM; active means well fitted curve in the direction sought with a large enough effect in the signal ratio, not every such curve was filed as active; inconclusive means small, poorly fitted or top-dose-only effect, or a change in a side signal; inactive means no such curve, though single readings can be large or run the other way; the % refers to the signal ratio;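 further: cells stimulated with carbachol in lithium chloride buffer; plate controls were DMSO basal wells for no effect and reference inhibitor wells for full effect; higher means more IMPase inhibition seen as more IP1 and lower FRET ratio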
Target sequence (P97697 whole entry, looked up): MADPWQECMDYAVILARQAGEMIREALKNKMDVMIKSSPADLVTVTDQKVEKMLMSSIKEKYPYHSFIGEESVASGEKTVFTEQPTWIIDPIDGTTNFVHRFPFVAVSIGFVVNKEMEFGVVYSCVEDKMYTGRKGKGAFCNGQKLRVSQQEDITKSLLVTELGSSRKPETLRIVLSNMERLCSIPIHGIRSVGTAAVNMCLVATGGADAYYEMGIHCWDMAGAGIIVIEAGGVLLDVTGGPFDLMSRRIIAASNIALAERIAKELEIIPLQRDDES
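Measured: the HTRF emission ratio (665/620 nm) plus the 620 nm donor channel, each fitted to the Hill equation to give AC50. Cells were CHO-M1 given compounds up to 46 uM and a 30 min carbachol stimulation at 37C.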
HTT aggregate: qHTS Multiplex Assay to Identify Dual Action Probes in a Cell Model of Huntington: Aggregate Formation (GFP); hit rate 1.1% among 220,000; PC12 HttQ103-GFP aggregates, Acumen cytometry, 40 h; Potency, µM (highest dose often 46.1 µM), without a hit: at the top dose activity change, negative = inhibition, hits mostly inhibitors; further: potency means the concentration at half of the fitted maximal effect; on the % scale 0 is the no-effect control and ±100 the full control effect; nearly all actives have a fitted effect of over 60% in size
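Multiplexed with ATP-based cell death, this channel scores GFP aggregates in PC12 cells expressing inducible HTTex1-Q103-GFP. Induction used 100 nM tebufenozide; compounds were tested in concentration series.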
PNC assembly inh: High Content Assay for Compounds that inhibit the Assembly of the Perinucleolar Compartment; PC3M PTB-GFP, PNC prevalence imaging, 16 h; stronger effect = lower value; activity change (PNC), negative = inhibition, % at 10 µM; hit rate 3.1% among 140,000; AID 2417, 2010;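 active means readout at or below -70, meaning at least 70% loss of cells showing the perinucleolar compartment, a nuclear body marking cancer cells; inconclusive means readout between -30 and a set limit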;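 further: plate controls were DMSO wells for no effect and camptothecin positive control wells for full effect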
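PC3M cells stably expressing PTB-GFP, 750–1000 cells/well, treated 16 h at 37 °C with compound (23 nl of library stock), in duplicate. After paraformaldehyde fixation and Hoechst stain, imaged at 20x; PNC prevalence scored by image analysis.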
NPSR antag: qHTS Assay for Antagonists of the Neuropeptide S Receptor: cAMP Signal Transduction. Q6W5P4. CHO-NPSR cells, cAMP TR-FRET, antagonist mode. Potency, µM (top dose mostly 38.3 µM), for inactives: at the highest dose activity change, negative = inhibition, actives largely listed as inhibitors. hit rate 1% among 220,000. AID 1461, 2008; further: potency means the concentration at half of the fitted maximal effect; on the % scale 0 is the no-effect control and ±100 the full control effect; nearly all actives have a fitted effect of over 50% in size
Target sequence (Q6W5P4 whole entry, looked up): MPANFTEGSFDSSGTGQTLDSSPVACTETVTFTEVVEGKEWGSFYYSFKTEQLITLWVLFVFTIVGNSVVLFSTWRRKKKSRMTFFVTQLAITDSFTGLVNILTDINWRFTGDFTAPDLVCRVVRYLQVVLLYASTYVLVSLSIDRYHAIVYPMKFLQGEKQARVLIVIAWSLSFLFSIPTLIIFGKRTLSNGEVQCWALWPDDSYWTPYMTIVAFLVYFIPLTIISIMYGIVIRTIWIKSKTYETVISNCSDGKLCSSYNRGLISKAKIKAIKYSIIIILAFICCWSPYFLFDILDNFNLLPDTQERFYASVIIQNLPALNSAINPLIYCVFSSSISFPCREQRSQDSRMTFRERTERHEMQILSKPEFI
IMPase Li inh: qHTS Assay for Identifying the Cell-Membrane Permeable IMPase Inhibitors: Potentiation with Lithium | CHO-M1 cells, IP1 TR-FRET (IP-One), carbachol + lithium | Potency, µM (top dose mostly 59.4 µM), without a hit: at the top dose activity, negative = IMPase inhibition, actives largely listed as inhibitors | hit rate 0.35% among 210,000;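 further: IP1 builds up when IMPase is blocked and the TR-FRET signal falls; potency means the concentration at half of the fitted maximal effect; plate controls were basal vehicle for no effect and high inhibitor control for full effect; nearly all actives have a fitted effect of over 50% in size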
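IP1 accumulation measured by competitive TR-FRET in lysed CHO-M1 cells after 30 min compound exposure at 37C, with a small lithium addition to potentiate weak responses. Hill-equation AC50 from ratio and donor-channel data.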
The depositor's hits bear a star; ? = inconclusive; . = no result given; [ ] = another dose, or the depositor's remark. Only some compounds are listed: those with a hit (about 3.4% of all), similar ones and a draw of the others. Unless noted, the call rests on the fitted dose curve; in most records, active means well fitted curve in the direction sought with a large enough effect; inconclusive means small, poorly fitted or top-dose-only effect, or another doubt; inactive means no such curve, though single readings can be large; an effect the other way counts as inactive or inconclusive.

SMILES	HTT cytoprotect	IMPase cell inh	HTT aggregate	PNC assembly inh	NPSR antag	IMPase Li inh
CCC1(CCSC(=N)N)C(=O)NC(=O)NC1=O	-23%[10 µM]	.	.	.	.	-2%
CCCCCCn1c(O)c(C=NCCN2CCCCC2)c(=O)[nH]c1=O	3%[10 µM]	-4	-11%	?	18%[46.1 µM]	10%[38.3 µM]
CCCNC(=O)c1c(N)n(Cc2ccco2)c2nc3ccccc3nc12	-61%	-4	5%	-4	?	19%[38.3 µM]
CN1CCN(c2ccc(S(C)(=O)=O)cc2[N+](=O)[O-])CC1	24%[10 µM]	.	-14%	48	25%	3%
CC(C)CCNC(=O)c1c(N)n(Cc2ccc3c(c2)OCO3)c2nc3ccccc3nc12	-60%	4	?	-25	?	-7%[38.3 µM]
O=C1C(=O)c2ccccc2-c2ccccc21	-96%	15	?	?	3.2µM*	35%[38.3 µM]
CC(C)OCCCNC(=O)c1c(N)n(Cc2cccs2)c2nc3ccccc3nc12	-28%	4	28µM*	?	10µM*	3%[38.3 µM]
Nc1ncnc2c1ncn2[C@@H]1O[C@@H](COP(=O)(O)CP(=O)(O)OP(=O)(O)O)[C@H](O)[C@@H]1O	6%[1.9 µM]	-12	.	.	.	.
CCOP(=O)(OCC)C(Nc1cccc(C(F)(F)F)c1)c1ccc(Br)cc1 (configuration not stated)	31%[10 µM]	-7	13%	26	?	11%
CCCc1[nH]nc2c1C1(C(=O)N(CC(N)=O)c3ccccc31)C(C(=O)OC)=C(N)O2 (configuration not stated)	-5%[0.074 µM]	?	5%	-91*	10%[46.1 µM]	3%[38.3 µM]
CON(C)C(=O)Nc1ccc(Cl)cc1	6%[1.9 µM]	4	17%	-121*	-4%[46.1 µM]	7%[38.3 µM]
CN[C@H]1[C@H](C)O[C@@H](O[C@@H]2C/C=C(/C)C/C(C)=C\C=C/CC[C@@H](C)CNC(=O)/C=C\C=C/[C@H]2C)C[C@@H]1O	-88%[10 µM]	.	.	.	.	.
Cc1nc2c(=O)n(C)c(=O)nc-2n(C)n1	-38%[10 µM]	11	-6%	-93*	?	21%
COC(=O)c1c(N)n(Cc2ccc(OC)cc2)c2nc3ccccc3nc12	-6%	0	3%	-82*	-30%[46.1 µM]	26%[38.3 µM]
c1ccc2c(CCNC3=NCCC3)c[nH]c2c1	9%	8	-10%	-83*	-16%[46.1 µM]	-3%[38.3 µM]
Nc1c(C(=O)NCc2ccco2)c2nc3ccccc3nc2n1CCN1CCCCC1	-65%	10	3.2µM*	?	?	23%[38.3 µM]
O=C(NC(=O)c1c(F)cccc1F)Nc1ccc(Cl)cc1	.	.	.	.	.	-3%
CN1CCN(c2ccc(S(=O)(=O)C(F)(F)F)cc2[N+](=O)[O-])CC1	20%[10 µM]	-3	21%	-98*	-4%	0%
CCCCn1c(O)c(C(CC)=NCc2ccc3c(c2)OCO3)c(=O)[nH]c1=O	-18%	10	25µM*	-7	-18%[46.1 µM]	31%[38.3 µM]
CC(C)CNC(=O)c1c(N)n(Cc2ccco2)c2nc3ccccc3nc12	-37%	-5	-27%	0	10µM*	35%[38.3 µM]
[Hg+][c]1ccccc1	-99%	.	3.2µM*	.	.	.
CC(C)[C@@]1(NC(=O)[C@@H]2C=C3c4cccc5[nH]cc(c45)C[C@@H]3N(C)C2)O[C@]2(O)[C@H]3CCCN3C(=O)[C@H](Cc3ccccc3)N2C1=O	-6%[1.9 µM]	.	.	.	.	.
O=C(COc1ccc(Br)cc1)N1CCN(Cc2c[nH]c3ccccc23)CC1	-84%	2	13%[9.22 µM]	19	3%[46.1 µM]	29%[38.3 µM]
C=CCn1c(O)c(C(CC)=NCc2ccc3c(c2)OCO3)c(=O)[nH]c1=O	-5%[10 µM]	.	6%[9.22 µM]	.	54%	.
CCCC[C@@H]1C[C@H]1C(NP(=O)(c1ccccc1)c1ccccc1)c1ccc(Cl)cc1 (some centres not stated)	10%	.	.	.	.	.
SMILES	HTT cytoprotect	IMPase cell inh	HTT aggregate	PNC assembly inh	NPSR antag	IMPase Li inh
N=C(N)SCc1ccc(Cl)c2ccccc12 (tested in a mixture with another compound)	24%[10 µM]	.	.	.	.	-3%
O=C(COc1ccc2ccccc2c1)N1CCN(Cc2c[nH]c3ccccc23)CC1	-59%[10 µM]	6	10µM*	-3	-4%[46.1 µM]	4%
CCCCCCn1c(O)c(C=NCCN2CCOCC2)c(=O)[nH]c1=O	.	.	-3%	-114*	9%	-1%
O=C(Cn1c2c(c(-c3ccccc3Cl)cc1=O)CCC2)N1CCC2(CC1)OCCO2	17%[1.9 µM]	0	-5%	-95*	-9%[46.1 µM]	5%[38.3 µM]
C[n+]1c2cc(N)ccc2cc2ccc(N)cc21	-76%	.	10µM*	.	.	32%
COc1ccc(Cn2c(N)c(C(=O)NCc3ccco3)c3nc4ccccc4nc32)cc1OC	-38%[0.074 µM]	-14	?	?	?	-35%[38.3 µM]
c1ccc(-c2ccccc2)cc1	28%	.	.	.	.	24%
Nc1ccc2ccccc2c1	-52%	.	.	.	.	-17%
COc1ccc2c(c1O)-c1cccc3c1[C@H](C2)N(C)CC3	0%[1.9 µM]	3	.	.	.	.
CC(C)CNC(=O)c1c(N)n(Cc2ccc3c(c2)OCO3)c2nc3ccccc3nc12	-31%	-3	?	17	3.2µM*	32%[38.3 µM]
COCCCNC(=O)c1c(NC(=O)c2ccco2)n(Cc2ccccc2)c2nc3ccccc3nc12	-25%	5	-11%	-21	13µM*	14%[38.3 µM]
Cn1c(=O)n(CC(=O)N2CCC3(CC2)OCCO3)c(=O)c2ccccc21	19%[1.9 µM]	-3	-1%	60	0%[46.1 µM]	21%[38.3 µM]
CCCOC(=O)[C@@H]1[C@@H](C(=O)O)[C@H]2CC[C@@H]1O2	-15%[10 µM]	.	.	.	.	-4%
COCCNC(=O)c1c(NC(=O)c2ccc(Br)o2)n(Cc2ccccc2)c2nc3ccccc3nc12	.	.	?	?	-41%	2%
CN(C)C1C(=O)C(C(N)=O)=C(O)[C@@]2(O)C(=O)C3=C(O)c4c(O)cccc4[C@@](C)(O)C3CC12 (some centres not stated)	-52%	.	.	.	.	4µM*

Assay outcomes: PubChem BioAssay, National Center for Advancing Translational Sciences (NCATS)
